# From PubChem BioAssay (EPA / NIEHS)
# Results filed as inconclusive are left out. The source made the active and inactive calls. The calls were made as follows: active = hit-call score of the fitted dose curve at least 0.9, where 1 is the maximum; inconclusive = response in the unintended direction; inactive = score below 0.9.
# Assays:
# [1] = TOX21_p53_BLA_p2_viability: Viability Assessment in the Tox21 HCT-116 p53 Agonism Beta-lactamase Assay, Phase 2 (AID 2283591);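 also: compound exposure lasted 16 h at 37 °C; actives lower the ATP signal meaning cytotoxicity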
# How it was run: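 Cytotoxicity readout: CellTiter-Glo ATP luminescence, 30 min at room temperature, after the beta-lactamase read. Cells were HCT116 exposed 16 h at 37C to compounds pin-transferred at 217-fold dilution from DMSO stocks.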
# [2] = target: Cellular tumor antigen p53 (Homo sapiens) (UniProt P04637); experiment: TOX21_p53_BLA_p2_ratio: Tox21 HCT-116 p53 Agonism Beta-lactamase Assay, Ratio, Phase 2 (AID 2283592)
# Chain of Cellular tumor antigen p53 (Homo sapiens) (P04637 whole entry, looked up): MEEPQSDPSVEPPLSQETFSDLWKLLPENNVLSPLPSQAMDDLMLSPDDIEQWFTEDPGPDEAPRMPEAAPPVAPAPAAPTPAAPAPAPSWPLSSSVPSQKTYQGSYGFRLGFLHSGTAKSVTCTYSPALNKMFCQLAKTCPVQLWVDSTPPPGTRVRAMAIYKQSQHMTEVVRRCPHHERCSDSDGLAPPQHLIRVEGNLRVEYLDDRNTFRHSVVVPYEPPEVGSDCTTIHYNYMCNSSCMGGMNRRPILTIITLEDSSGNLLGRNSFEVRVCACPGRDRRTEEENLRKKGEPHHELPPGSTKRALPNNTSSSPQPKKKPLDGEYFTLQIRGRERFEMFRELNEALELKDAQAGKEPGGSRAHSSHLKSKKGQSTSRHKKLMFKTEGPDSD
# How it was run: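 Ratio endpoint: beta-lactamase cleavage of CCF4-AM, blue (460 nm) over green (530 nm). HCT116 reporter line; 16 h treatment, 37C; substrate 2 h RT.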
# [3] = TOX21_p53_BLA_p3_viability: Viability Assessment in the Tox21 HCT-116 p53 Agonism Beta-lactamase Assay, Phase 3 (AID 2283593);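 also: cells exposed to compound for 16 h before reading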
# How it was run: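 Cellular ATP was quantified by CellTiter-Glo luminescence, read after 30 min at room temperature. Beforehand, HCT116 cells (4000/well) received compound 5 h post-seeding, 217-fold diluted from DMSO, then incubated 16 h at 37C.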
# [4] = target: Cellular tumor antigen p53 (Homo sapiens) (UniProt P04637); experiment: TOX21_p53_BLA_p3_ratio: Tox21 HCT-116 p53 Agonism Beta-lactamase Assay, Ratio, Phase 3 (AID 2283596)
# How it was run: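 Cells were seeded at 4000/well, rested 5 h at 37C, then dosed with DMSO compound solutions (217-fold dilution) for 16 h. CCF4-AM substrate was loaded for 2 h at room temperature, and the 460/530 nm emission ratio was fitted for gain of signal versus DMSO.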
# [5] = target: Cellular tumor antigen p53 (Homo sapiens) (UniProt P04637); experiment: TOX21_p53_BLA_p5_ratio: Tox21 HCT-116 p53 Agonism Beta-lactamase Assay, Ratio, Phase 5 (AID 2283599)
# How it was run: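 Beta-lactamase reporter ratio (blue 460 nm over green 530 nm, 405 nm excitation) after 2 h CCF4-AM loading, in HCT-116 cells exposed 16 h at 37 C to compounds pinned at 217-fold dilution. Increases relative to DMSO baseline scored.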
# [6] = TOX21_p53_BLA_p5_viability: Viability Assessment in the Tox21 HCT-116 p53 Agonism Beta-lactamase Assay, Phase 5 (AID 2283600)
# How it was run: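 Luciferase-coupled ATP quantitation of cells treated for 16 h (37C, 5% CO2) with test chemicals delivered in DMSO via a 217-fold dilution; 4000 cells/well; reagent incubated 30 min at room temperature before luminescence reading.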
# [7] = target: Cellular tumor antigen p53 (Homo sapiens) (UniProt P04637); experiment: TOX21_p53_BLA_p4_ratio: Tox21 HCT-116 p53 Agonism Beta-lactamase Assay, Ratio, Phase 4 (AID 2283601)
# How it was run: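 Signal is the blue/green (460nm/530nm) ratio of cleaved versus uncleaved CCF4-AM substrate, read after 2 h substrate loading. Cells were HCT116 carrying the p53-responsive beta-lactamase reporter, dosed 16 h at 37C, 5% CO2; CellTiter-Glo measured in parallel.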
SMILES,outcome [1],outcome [2],outcome [3],outcome [4],outcome [5],outcome [6],outcome [7],AC50 [1],AC50 [2],AC50 [3],AC50 [4],AC50 [5],AC50 [6]
CCCOC(=O)c1ccccc1,inactive,inactive,inactive,inactive,inactive,inactive,inactive,–,–,–,–,–,–
COc1cc(C(=O)NCc2ccc(OCCN(C)C)cc2)cc(OC)c1OC,inactive,inactive,inactive,inactive,inactive,inactive,inactive,–,–,–,–,–,–
O=C(O)c1cc(Cl)cc(Cl)c1,inactive,inactive,inactive,inactive,inactive,inactive,inactive,–,–,–,–,–,–
Cc1ncc([N+](=O)[O-])n1CC(C)O (stereo not given),inactive,inactive,inactive,inactive,inactive,inactive,inactive,–,–,–,–,–,–
O=C(N/N=C/c1ccccc1O)c1ccncc1,inactive,inactive,inactive,inactive,inactive,inactive,inactive,–,–,–,–,–,–
O=C1Nc2ccccc2C1=O,inactive,inactive,inactive,inactive,inactive,inactive,–,–,–,–,–,–,–
C=CC(=O)CCCCC,inactive,inactive,inactive,inactive,inactive,inactive,inactive,–,–,–,–,–,–
CCOC(=O)C1=C(C)NC(C)=C(C(=O)OCC)C1c1ccccc1/C=C/C(=O)OC(C)(C)C,–,–,–,–,–,inactive,inactive,35.4 µM (active),38.6 µM (active),43 µM (active),39.5 µM (active),26.5 µM (active),–
CC1CN(c2ccccc2)NC1=O (stereo not given),inactive,inactive,inactive,inactive,inactive,inactive,inactive,–,–,–,–,–,–
CCCCCCCCSCC,inactive,inactive,inactive,inactive,inactive,inactive,inactive,–,–,–,–,–,–
C=C(C)c1ccccc1,inactive,inactive,inactive,inactive,inactive,inactive,inactive,–,–,–,–,–,–
CC(C)C[C@@H](NC(=O)[C@@H](O)[C@H](N)Cc1ccccc1)C(=O)O,inactive,inactive,inactive,inactive,inactive,inactive,inactive,–,–,–,–,–,–
Nc1ccc(C(=O)Nc2ccccc2N)cc1,inactive,–,inactive,–,inactive,inactive,inactive,–,12.6 µM (active),–,21.1 µM (active),–,–
O=C(O)c1cccc(C(=O)O)c1C(=O)O,inactive,inactive,inactive,inactive,inactive,inactive,inactive,–,–,–,–,–,–
O=P(O)(OCc1ccccc1)OCc1ccccc1,inactive,inactive,inactive,inactive,–,inactive,inactive,–,–,–,–,86.9 µM (active),–
C=C1[C@@H]2CC[C@@H](C2)C1(C)C,inactive,inactive,inactive,inactive,inactive,inactive,inactive,–,–,–,–,–,–
C[C@@H](O)[C@H]1C(=O)N2C(C(=O)[O-])=C(SC3Cn4cnc[n+]4C3)[C@H](C)[C@H]12 (stereo not given in full),inactive,inactive,inactive,inactive,inactive,inactive,–,–,–,–,–,–,–
NC(=O)c1ccc([N+](=O)[O-])cc1,inactive,inactive,inactive,inactive,inactive,inactive,–,–,–,–,–,–,–
COC(=O)[C@@H](N)CS,inactive,inactive,inactive,inactive,inactive,inactive,inactive,–,–,–,–,–,–
O=C(CCBr)N1CCN(C(=O)CCBr)CC1,inactive,inactive,inactive,inactive,inactive,inactive,inactive,–,–,–,–,–,–
CCCCCCCCCCCCCCCCCC(=O)[O][Al],inactive,inactive,inactive,inactive,inactive,inactive,inactive,–,–,–,–,–,–
CCOc1nc2cccc(C(=O)O)c2n1Cc1ccc(-c2ccccc2-c2nn[nH]n2)cc1,–,–,–,–,–,–,–,21.9 µM (active),28.7 µM (active),35.8 µM (active),43.3 µM (active),44.3 µM (active),38.2 µM (active)
C=CC(C)(O)CC/C=C(\C)CCC=C(C)C (stereo not given),inactive,inactive,inactive,inactive,inactive,inactive,inactive,–,–,–,–,–,–
COc1ccc(C(=O)Nc2ccccc2)cc1[N+](=O)[O-],inactive,inactive,inactive,inactive,inactive,inactive,inactive,–,–,–,–,–,–
NCCS(=O)(=O)O,inactive,inactive,inactive,inactive,inactive,inactive,inactive,–,–,–,–,–,–
CN(C)CCN(C)CCN(C)C,inactive,inactive,inactive,inactive,inactive,inactive,inactive,–,–,–,–,–,–
COc1cccc2c1[C@@H]1CN(CCCCn3c(=O)[nH]c4c(sc5ncc(-c6ccccc6)nc54)c3=O)C[C@@H]1CO2,–,inactive,inactive,inactive,inactive,inactive,inactive,39.8 µM (active),–,–,–,–,–
